Measurements taken from PubChem BioAssay (NCATS).
Inconclusive results are not listed. A call without a number means that no potency is given here. Values without a mark were called inactive. The source made the active and inactive calls. Calls follow the shape of the dose curve; as a rule, active = well fitted curve in the direction sought with a large enough effect; inconclusive = small, poorly fitted or top-dose-only effect, or another doubt; inactive = no such curve, though single readings can be large; an effect the other way counts as inactive or inconclusive.

Legend:
[1] = qHTS of pediatric cancer cell lines to identify multiple opportunities for drug repurposing: Primary screen for Saos-2 cells (AID 1347097); also: nearly all actives have a fitted effect of over 40% in size
Outline: (§1)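 500-1,000 cells/well; 5 h pre-incubation 37 °C/5% CO2; compound pinned; 48 h; CellTiter-Glo, 15 min RT; luminescence. MIPE 11-pt from 0.78 nM, NPC 8-pt from 0.59 nM final. Bortezomib 2.3 µM final as positive control.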

[2] = qHTS of pediatric cancer cell lines to identify multiple opportunities for drug repurposing: Primary screen for SK-N-SH cells (AID 1347098);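 also: DMSO served as neutral control and bortezomib at 2.3 µM as positive control; nearly all actives have a fitted effect of over 65% in size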
Outline: (§2)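 Cells (500-1,000/well) rested 5 h, then received compounds for 48 h; metabolically active cells were measured by CellTiter-Glo luminescence. Final concentrations spanned up to 46 µM (MIPE, 11-point) or 0.59 nM-46 µM (NPC, 8-point) in primary screens, 11-point in follow-ups.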

[3] = qHTS of pediatric cancer cell lines to identify multiple opportunities for drug repurposing: Primary screen for NB1643 cells (AID 1347099); also: nearly all actives have a fitted effect of over 50% in size
Outline: as §1

[4] = qHTS of pediatric cancer cell lines to identify multiple opportunities for drug repurposing: Primary screen for LAN-5 cells (AID 1347100)
Outline: (§3)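 Viability after 48 h compound treatment at 37C, 500-1,000 cells/well, read as ATP luminescence with CellTiter-Glo. Primary screens used 11-point (MIPE, 0.78 nM-46 µM) or 8-point (NPC, 0.59 nM-46 µM) final concentrations; follow-up screens used 11-point dilutions.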

[5] = qHTS of pediatric cancer cell lines to identify multiple opportunities for drug repurposing: Primary screen for BT-12 cells (AID 1347101); also: nearly all actives have a fitted effect of over 25% in size
Outline: as §2

[6] = qHTS of pediatric cancer cell lines to identify multiple opportunities for drug repurposing: Primary screen for Rh18 cells (AID 1347102); also: nearly all actives have a fitted effect of over 65% in size
Outline: as §3

[7] = qHTS of pediatric cancer cell lines to identify multiple opportunities for drug repurposing: Primary screen for OHS-50 cells (AID 1347103); also: nearly all actives have a fitted effect of over 40% in size; also: potency is read from the fitted curve at half-maximal effect
Outline: as §2

[8] = qHTS of pediatric cancer cell lines to identify multiple opportunities for drug repurposing: Primary screen for MG 63 (6-TG R) cells (AID 1347105); also: nearly all actives have a fitted effect of over 50% in size; also: potency is read from the fitted curve at half-maximal effect
Outline: as §1

[9] = qHTS of pediatric cancer cell lines to identify multiple opportunities for drug repurposing: Primary screen for control Hh wild type fibroblast cells (AID 1347106);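 also: series mostly up to about 46 µM; a drop in luminescence marks cytotoxicity and a rise apparent proliferation; nearly all actives have a fitted effect of over 55% in size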
Outline: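 Cells (500-1,000/well) in growth media were settled 5 h at 37 degrees C, then given compounds for 48 h. Viability was read as CellTiter-Glo luminescence. Primary runs used MIPE at 11 points (0.78 nM-46 µM) and NPC at 8 points (0.59 nM-46 µM); follow-ups used 11 points.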

[10] = qHTS of pediatric cancer cell lines to identify multiple opportunities for drug repurposing: Primary screen for Rh30 cells (AID 1347107); also: series mostly up to about 46 µM; nearly all actives have a fitted effect of over 75% in size
Outline: as §3

[11] = qHTS of pediatric cancer cell lines to identify multiple opportunities for drug repurposing: Primary screen for Rh41 cells (AID 1347108);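 also: series mostly up to about 46 µM; luminescence drop marks cytotoxic hits; nearly all actives have a fitted effect of over 70% in size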
Outline: as §1

[12] = qHTS of pediatric cancer cell lines to identify multiple opportunities for drug repurposing: Primary screen for RD cells (AID 1347104); also: nearly all actives have a fitted effect of over 55% in size
Outline: as §1

[13] = qHTS of pediatric cancer cell lines to identify multiple opportunities for drug repurposing: Confirmatory screen for NB1643 cells (AID 1347109); also: nearly all actives have a fitted effect of over 45% in size
Outline: as §3

[14] = qHTS of pediatric cancer cell lines to identify multiple opportunities for drug repurposing: Confirmatory screen for A673 cells (AID 1347110); also: nearly all actives have a fitted effect of over 65% in size
Outline: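 qHTS titration format: primary MIPE 0.78 nM-46 µM (11 pts), NPC 0.59 nM-46 µM; confirmation 11 pts. 48 h, CTG luminescence.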

[15] = qHTS of pediatric cancer cell lines to identify multiple opportunities for drug repurposing: Confirmatory screen for SK-N-MC cells (AID 1347111);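 also: potency is read from the fitted curve at half-maximal effect; cells exposed to compound for 48 h before the readout; nearly all actives have a fitted effect of over 70% in size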
Outline: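 SK-N-MC cells at 500-1,000 cells/well in growth media were pre-incubated 5 h, then exposed to compounds at 11-point dilutions for 48 h at 37 degrees C, 5% CO2. Viability was read as CellTiter-Glo luminescence.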

[16] = qHTS of pediatric cancer cell lines to identify multiple opportunities for drug repurposing: Confirmatory screen for BT-12 cells (AID 1347112); also: nearly all actives have a fitted effect of over 55% in size
Outline: as §3

[17] = qHTS of pediatric cancer cell lines to identify multiple opportunities for drug repurposing: Confirmatory screen for DAOY cells (AID 1347114); also: nearly all actives have a fitted effect of over 65% in size
Outline: (§4)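 Viability measured as metabolically active cells via CellTiter-Glo luminescence following 48 hours of compound exposure, 11-point dilutions in confirmatory testing. 500-1,000 cells/well plated 5 hours before dosing; controls were DMSO and 2.3 µM bortezomib.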

[18] = qHTS of pediatric cancer cell lines to identify multiple opportunities for drug repurposing: Confirmatory screen for NB-EBc1 cells (AID 1347115); also: nearly all actives have a fitted effect of over 45% in size
Outline: as §3

[19] = qHTS of pediatric cancer cell lines to identify multiple opportunities for drug repurposing: Confirmatory screen for SJ-GBM2 cells (AID 1347116); also: nearly all actives have a fitted effect of over 60% in size
Outline: as §4

Row | SMILES | Potency [1] | Potency [2] | Potency [3] | Potency [4] | Potency [5] | Potency [6] | Potency [7] | Potency [8] | outcome [9] | outcome [10] | Potency [11] | Potency [12] | Potency [13] | Potency [14] | Potency [15] | Potency [16] | outcome [17] | Potency [18] | Potency [19]
1 | CCCOC(=O)c1ccccc1 | inactive | inactive | inactive | inactive | inactive | inactive | inactive | inactive | inactive | inactive | inactive |  |  |  |  |  |  |  | 
2 | Cc1cccc(Nc2cc(Cl)nc(SCC(=O)O)n2)c1C | inactive | inactive | inactive | inactive | inactive | inactive | inactive | inactive | inactive | inactive | inactive | inactive |  |  |  |  |  |  | 
3 | Nc1ccc(S(=O)(=O)Nc2nccs2)cc1 | inactive | inactive | inactive | inactive | inactive | inactive | inactive | inactive | inactive |  | inactive | inactive |  |  |  |  |  |  | 
4 | C[C@@H]1C[C@H]2[C@@H]3C[C@H](F)C4=CC(=O)C=C[C@]4(C)[C@@]3(F)[C@@H](O)C[C@]2(C)[C@@]1(O)C(=O)CO | inactive | inactive | inactive | inactive | inactive | inactive | inactive | inactive | inactive | inactive | inactive | inactive | inactive | inactive | 13100 nM (active) | inactive | inactive | inactive | inactive
5 | NC1CCN(c2cccc(Cl)n2)CC1 | inactive | inactive | inactive | inactive | inactive | inactive | inactive | inactive | inactive |  | inactive | inactive |  |  |  |  |  |  | 
6 | CN1[C@@H]2CC(OC(=O)[C@H](CO)c3ccccc3)C[C@H]1[C@@H]1O[C@@H]12 (some centres undefined) | inactive | inactive | inactive | inactive | inactive | inactive | inactive | inactive | inactive | inactive |  |  |  |  |  |  |  |  | 
7 | CC(=O)Oc1ccc(C2(c3ccc(OC(C)=O)cc3)C(=O)Nc3ccccc32)cc1 | inactive | inactive | inactive | inactive | inactive | inactive | 1100 nM (active) | 168 nM (active) | inactive | inactive | inactive | inactive |  |  |  |  |  |  | 
8 | O=c1cc(CO)occ1O | inactive | inactive | inactive | inactive | inactive | inactive | inactive | inactive | inactive | inactive | inactive | inactive |  |  |  |  |  |  | 
9 | Oc1cn2c(n1)Nc1ccc(Cl)c(Cl)c1C2 | inactive | inactive | inactive | inactive | inactive | inactive | inactive | inactive | inactive | inactive | inactive | inactive |  |  |  |  |  |  | 
10 | CO/N=C(\C(=O)N[C@@H]1C(=O)N2C(C(=O)O)=C(CSc3nc(=O)c(O)nn3C)CS[C@H]12)c1csc(N)n1 | inactive | inactive | inactive | inactive | inactive | inactive | inactive | inactive | inactive |  | inactive | inactive |  |  |  |  |  |  | 
11 | CC12CCC(CC1)C(C)(C)O2 | inactive | inactive | inactive | inactive | inactive | inactive | inactive | inactive | inactive | inactive | inactive |  |  |  |  |  |  |  | 
12 | CCOC(CN1CCN(CC(C)C(=O)c2ccccc2)CC1)c1ccccc1 (centres undefined) | inactive | inactive | inactive | inactive | inactive | inactive | inactive | inactive | inactive | inactive | inactive | inactive |  |  |  |  |  |  | 
13 | CC1(C)[C@@H]2CC[C@@]1(C)C(=O)C2 | inactive | inactive | inactive | inactive | inactive | inactive | inactive | inactive | inactive | inactive | inactive |  |  |  |  |  |  |  | 
14 | O=C1OC(OC(=O)c2cccnc2Nc2cccc(C(F)(F)F)c2)c2ccccc21 (centres undefined) | inactive | inactive | inactive | inactive | inactive | inactive | inactive | inactive | inactive | inactive | inactive |  |  |  |  |  |  |  | 
15 | NCCNCCNCCN | inactive | inactive | inactive | inactive | inactive | inactive | inactive | inactive | inactive | inactive | inactive | inactive |  |  |  |  |  |  | 
16 | NCC(=O)CCC(=O)O | inactive | inactive | inactive | inactive | inactive | inactive | inactive | inactive | inactive |  | inactive | inactive |  |  |  |  |  |  | 
17 | OCC(CO)N[C@H]1C[C@](O)(CO)[C@@H](O)[C@H](O)[C@H]1O | inactive | inactive | inactive | inactive | inactive | inactive | inactive | inactive | inactive | inactive | inactive | inactive |  |  |  |  |  |  | 
18 | CC(C)(C)NCC(O)COc1ccc(NC(=O)NC2CCCCC2)cc1 (centres undefined) | inactive | inactive | inactive | inactive | inactive | inactive | inactive | inactive | inactive | inactive | inactive | inactive |  |  |  |  |  |  | 
19 | Cc1cc2c(cc1S(N)(=O)=O)S(=O)(=O)CCC2 | inactive | inactive | inactive | inactive | inactive | inactive | inactive | inactive | inactive |  | inactive | inactive |  |  |  |  |  |  | 
